# According to the supplement of paper PMC8728848:
# Only a selection was taken, and the strongest signals are over-represented in it overall.
# B1: BT4246 (Bacteroides thetaiotaomicron), Q89ZX5 (protein)
# chain: MGSSHHHHHHENLYFQGHMASDYLDVVPPEQPNIDDAMSSPTRALGFLYSCYGGVSTDLPSAYLGEINSTTDEYVLPYSWNTDGYWGAYAFNTASSTNQDWLWGTTYQYIGQCYLFLQKLENAGSDIASDAEKEQWRAECQFLVAYYHFATLRRYGPIPITDSYIPMDTPTSEYNGRFHFDYCVDWIANQLDEAAKVLPANRTVTNEWGRATSTIAKAVKARLLLYAASPLWNGSFPYPNWQNENFETPGYGKALVSNTYDKSKWERALAACQEALTLATTSGDRELYDDDEYYSRQSLNLPFVPGVADVEDNKEFLKNVMKMRYAVSTRESEGNKEIIWGLSNQFDFYSRYPLRILKKSDGTWHAGYSGVSPTLYTFEHFYTANGKLPEKDLDFTPSSEWFESAGISSREDIIKLNVGREPRFYAWMAFDGGDYGTKFAAGSPLKLEMRNSEMHGYNPSLFNRDHSVTGFLTQKFVDPVTEFYTAGGSTSGTSAPTILFRLAELYLNVAECHAALGNTQEAIDALNPVRERAGIPKLTLADITNNMTIKDWVHNERFVELWNEGHRFFDVRRWAEGAKYFGANKREGLNAEVQSPTFEEFNKRTTVDAPYVWENRMYLNPVFYNEVYKNPQMVQAPGY
# Legend:
# Test in all cases: glycan array binding signal (z-score within array); higher = stronger binding
# Settings in all cases: glycan notation: IUPAC condensed, linker removed
# [1] = target: GlcNAc(a1-4)Gal(b1-4)GlcNAc(b1-3)Gal(b1-4)GlcNAc
# How it was run: (§1)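 The binding signal is a Z-score computed within each array. Data were drawn from 3228 arrays in the Consortium for Functional Glycomics database, restricted to those with a known protein sequence. Scores were averaged over arrays of the same protein sequence at different concentrations or buffers, and over linkers, and negative values can be taken as non-binding.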
# [2] = target: GlcNAc(a1-4)Gal(b1-4)GlcNAc(b1-3)Gal(b1-4)[Fuc(a1-3)]GlcNAc(b1-3)Gal(b1-4)[Fuc(a1-3)]GlcNAc
# How it was run: as §1
# [3] = target: GlcNAc(b1-2)Man(a1-3)[GlcNAc(b1-4)][GlcNAc(b1-2)Man(a1-6)]Man(b1-4)GlcNAc(b1-4)[Fuc(a1-6)]GlcNAc
# How it was run: as §1
# [4] = target: GlcNAc(b1-3)Gal(b1-3)GalNAc
# How it was run: as §1
# [5] = target: GlcNAc(b1-3)Gal(b1-4)GlcNAc(b1-2)Man(a1-3)[GlcNAc(b1-3)Gal(b1-4)GlcNAc(b1-2)Man(a1-6)]Man(b1-4)GlcNAc(b1-4)GlcNAc
# How it was run: as §1
# [6] = target: GlcNAc(b1-3)Gal(b1-4)GlcNAc(b1-3)Gal(b1-4)GlcNAc(b1-2)Man(a1-3)[GlcNAc(b1-3)Gal(b1-4)GlcNAc(b1-3)Gal(b1-4)GlcNAc(b1-2)Man(a1-6)]Man(b1-4)GlcNAc(b1-4)[Fuc(a1-6)]GlcNAc
# How it was run: as §1
# [7] = target: GlcNAc(b1-3)Gal(b1-4)GlcNAc(b1-3)Gal(b1-4)GlcNAc(b1-2)[GlcNAc(b1-3)Gal(b1-4)GlcNAc(b1-3)Gal(b1-4)GlcNAc(b1-6)]Man(a1-6)[GlcNAc(b1-3)Gal(b1-4)GlcNAc(b1-3)Gal(b1-4)GlcNAc(b1-2)Man(a1-3)]Man(b1-4)GlcNAc(b1-4)[Fuc(a1-6)]GlcNAc
# How it was run: as §1
# [8] = target: GlcNAc(b1-3)Gal(b1-4)GlcNAc(b1-3)Gal(b1-4)GlcNAc(b1-3)Gal(b1-4)GlcNAc(b1-2)[GlcNAc(b1-3)Gal(b1-4)GlcNAc(b1-3)Gal(b1-4)GlcNAc(b1-3)Gal(b1-4)GlcNAc(b1-6)]Man(a1-6)[GlcNAc(b1-3)Gal(b1-4)GlcNAc(b1-3)Gal(b1-4)GlcNAc(b1-3)Gal(b1-4)GlcNAc(b1-2)Man(a1-3)]Man(b1-4)GlcNAc(b1-4)[Fuc(a1-6)]GlcNAc
# How it was run: as §1
# [9] = target: GlcNAc(b1-3)Gal(b1-4)GlcNAc(b1-6)[Gal(b1-3)]GalNAc
# How it was run: as §1
# [10] = target: GlcNAc(b1-3)[GlcNAc(b1-4)][GlcNAc(b1-6)]GlcNAc
# How it was run: as §1
# [11] = target: GlcNAc(b1-4)Gal(b1-4)GlcNAc
# How it was run: as §1
# Kdn(a2-6)Gal(b1-4)GlcNAc = target: Kdn(a2-6)Gal(b1-4)GlcNAc
# How it was run: as §1
# [12] = target: Man(a1-2)Man(a1-3)[Man(a1-2)Man(a1-6)]Man(a1-6)[Man(a1-2)Man(a1-2)Man(a1-3)]Man(b1-4)GlcNAc(b1-4)GlcNAc
# How it was run: as §1
# [13] = target: Man(a1-2)Man(a1-6)[Man(a1-3)]Man(a1-6)[Man(a1-2)Man(a1-2)Man(a1-3)]Man(b1-4)GlcNAc(b1-4)GlcNAc
# How it was run: as §1
# [14] = target: Man(a1-3)[Man(a1-6)]Man(a1-6)[Man(a1-3)]Man
# How it was run: as §1
# [15] = target: Neu5Ac(a2-3)Gal(b1-3)GlcNAc(b1-3)Gal(b1-4)GlcNAc
# How it was run: as §1
# [16] = target: Neu5Ac(a2-3)Gal(b1-4)GlcNAc(b1-3)Gal
# How it was run: as §1
# [17] = target: Neu5Ac(a2-3)Gal(b1-4)GlcNAc(b1-3)Gal(b1-4)GlcNAc(b1-6)[Gal(b1-3)]GalNAc
# How it was run: as §1
# [18] = target: Neu5Ac(a2-3)Gal(b1-4)[Fuc(a1-3)]GlcNAc(b1-3)GalNAc
# How it was run: as §1
# [19] = target: Neu5Ac(a2-3)Gal(b1-4)[Fuc(a1-3)]GlcNAc(b1-6)[Gal(b1-3)]GalNAc
# How it was run: as §1
# Neu5Ac(a2-6)Gal(b1-4)Glc = target: Neu5Ac(a2-6)Gal(b1-4)Glc
# How it was run: as §1
# [20] = target: Neu5Ac(a2-6)Gal(b1-4)GlcNAc(b1-2)Man(a1-3)[Neu5Ac(a2-3)Gal(b1-4)GlcNAc(b1-2)Man(a1-6)]Man(b1-4)GlcNAc(b1-4)GlcNAc
# How it was run: as §1
# [21] = target: Neu5Ac(a2-6)Gal(b1-4)GlcNAc(b1-3)Gal(b1-4)GlcNAc(b1-3)[Neu5Ac(a2-6)Gal(b1-4)GlcNAc(b1-3)Gal(b1-4)GlcNAc(b1-6)]GalNAc
# How it was run: as §1
# [22] = target: Neu5Gc(a2-3)Gal(b1-4)GlcNAc(b1-3)Gal(b1-4)GlcNAc(b1-2)Man(a1-3)[Neu5Gc(a2-3)Gal(b1-4)GlcNAc(b1-3)Gal(b1-4)GlcNAc(b1-2)Man(a1-6)]Man(b1-4)GlcNAc(b1-4)GlcNAc
# How it was run: as §1
binder,measurement,setting,value
B1,glycan array binding signal (z-score),[1],-0.394
same,glycan array binding signal (z-score),[2],3.11
same,glycan array binding signal (z-score),[3],2.52
same,glycan array binding signal (z-score),[4],-0.081
same,glycan array binding signal (z-score),[5],0.802
same,glycan array binding signal (z-score),[6],-0.16
same,glycan array binding signal (z-score),[7],1.52
same,glycan array binding signal (z-score),[8],0.637
same,glycan array binding signal (z-score),[9],-0.339
same,glycan array binding signal (z-score),[10],-0.635
same,glycan array binding signal (z-score),[11],-0.482
same,glycan array binding signal (z-score),Kdn(a2-6)Gal(b1-4)GlcNAc,1.42
same,glycan array binding signal (z-score),[12],-0.169
same,glycan array binding signal (z-score),[13],1.59
same,glycan array binding signal (z-score),[14],3.62
same,glycan array binding signal (z-score),[15],1.07
same,glycan array binding signal (z-score),[16],-0.929
same,glycan array binding signal (z-score),[17],0.439
same,glycan array binding signal (z-score),[18],4.68
same,glycan array binding signal (z-score),[19],2.47
same,glycan array binding signal (z-score),Neu5Ac(a2-6)Gal(b1-4)Glc,-0.168
same,glycan array binding signal (z-score),[20],-0.62
same,glycan array binding signal (z-score),[21],3.02
same,glycan array binding signal (z-score),[22],2.77
